Source: PubChem (The Scripps Research Institute Molecular Screening Center)
LRH-1 inv ag: suppresses constitutive activity of human LRH-1; O00482; HEK293T StAR-luciferase reporter, LRH-1 transfected, 24 h; inhibition, % at 3.6 µM; 0.13% of 360,000 active; AID 602396;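 active means inhibition above the mean inhibition of all tested compounds plus 3 SD, cut at about 73% in these data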
COUP-TFII inh: inhibitors of human COUP-TFII (NR2F2); AID 686940; 0.7% of 370,000 active; inhibition, % at 8.6 µM; HEK293T NGFI-A luciferase reporter, luminescence; P24468;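 active means inhibition above a per-plate cutoff, mean inhibition of test wells between control levels plus 3 SD, cut at about 38% in these data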;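 further: cells cotransfected with COUP-TFII expression vector driving the NGFI-A reporter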
NCOA1 inh: inhibits human SRC1 coactivator; HEK293 GAL4-SRC1 luciferase reporter, luminescence; Q15788; inhibition, % at 3.6 µM; 0.12% of 360,000 active; AID 588354;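 active means inhibition above the campaign mean plus 3 SD, with each screening campaign given its own cutoff, cut at about 60% in these data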
SRC3 inh: inhibitors of human steroid receptor coactivator 3 (SRC3) | Q9Y6Q9 | HEK293 GAL4-SRC3 luciferase reporter, luminescence | AID 588352 | inhibition, % at 3.6 µM | 0.17% of 360,000 active;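 active means inhibition above a per-campaign cutoff, the mean of all compounds plus 3 SD, cut at about 60% in these data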;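 further: higher means less SRC3-driven luciferase light from the GAL4 reporter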
SRC2 inh: inhibits human steroid receptor coactivator 2 | Q15596 | HEK293 GAL4-SRC2 luciferase reporter, luminescence | 0.17% of 370,000 active | AID 651957 | inhibition, % at 9 µM;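 active means inhibition above the mean inhibition of all tested compounds plus 3 SD, set per campaign, cut at about 52% in these data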
GalR3 antagonist: blocks the human galanin receptor 3; O60755; HEK293 GalR3-CNG cAMP membrane potential fluorescence; galR3 body fused to GalR1 C-terminus; inhibition, % at 3 µM; 0.44% of 360,000 active; AID 651719;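 active means inhibition above the screen-wide average plus 3 SD, cut at about 13% in these data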;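 further: forskolin and galanin both at EC90 stimulate the cells; cAMP rise reported by CNG channel membrane potential dye signal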
Large screens that a line does not name were inactive. Shown are actives, neighbours in structure and some others; about 1.1% of the full set was active somewhere.

CC(C)(C)N1Cc2nnn(CC3CCCCC3)c2-c2cc(F)ccc2S1(=O)=O	none (no result: LRH-1 inv ag, NCOA1 inh, SRC3 inh, GalR3 antagonist)
O=C(CN1C(=O)CCSc2ccccc21)Nc1cccc(Cl)c1F	none (no result: LRH-1 inv ag, NCOA1 inh, SRC3 inh, GalR3 antagonist)
C=CCn1c(C)cc(C2=NNC(=NC(C)(C)C)SC2)c1C	COUP-TFII inh 58
CNc1ccc2ncc(-c3cccc(C(=O)N(C)C)c3)n2n1	NCOA1 inh 69, SRC2 inh 56
O=C(Nc1nc(-c2ccccc2)cs1)c1ccc(N2CCOCC2)c([N+](=O)[O-])c1	NCOA1 inh 64, SRC3 inh 76 (no result: COUP-TFII inh, SRC2 inh, GalR3 antagonist)
C[C@@H](c1ccccc1)N1C[C@@H](COCc2ccccc2)Oc2cc(N3CCC[C@H]3C(N)=O)ccc2S1(=O)=O	none (no result: NCOA1 inh, SRC3 inh)
CC(C)C[C@H](NC1(C(=O)NCCc2c[nH]c3ccccc23)CCN(C)CC1)C(=O)NCCCc1ccccc1	none (no result: LRH-1 inv ag, NCOA1 inh, SRC3 inh, SRC2 inh, GalR3 antagonist)
O=C(C1=NN[C@@H]2C(=O)N(c3cccc(C(F)(F)F)c3)C(=O)[C@H]12)c1ccc2ccccc2n1	SRC2 inh 59
CCOc1ccc(/C=C2\SC(=S)N(CCC(=O)O)C2=O)cc1	SRC2 inh 70
COC(=O)C1CCN(C(=O)CN2CCC(C(=O)c3ccc(C)cc3)CC2)CC1	none (no result: LRH-1 inv ag, NCOA1 inh, SRC3 inh, GalR3 antagonist)
CCCc1cc(-c2[nH]ncc2-c2ccc3c(c2)OCCCO3)c(O)cc1O	none
COC(=O)NCC(c1cccnc1)N1CCN(c2ccccc2)CC1 (stereo unspecified)	none (no result: GalR3 antagonist)
COC(=O)c1cc2c(n1S(=O)(=O)c1ccc(C)cc1)C(=O)C(=O)c1[nH]cc(C(=O)OCc3ccccc3)c1-2	NCOA1 inh 87.2, SRC3 inh 87.6 (no result: COUP-TFII inh, SRC2 inh, GalR3 antagonist)
Cc1ccc2nc(-c3ccc(NC(=O)CSc4nnc(-c5cc(C)[nH]n5)n4N)cc3)sc2c1	none (no result: LRH-1 inv ag, NCOA1 inh, SRC3 inh, GalR3 antagonist)
Cn1c(/C=C/c2ccc(Cl)cc2)c([N+](=O)[O-])c(=O)n(C)c1=O	SRC3 inh 61.8
COc1ccc(-c2cn[nH]c2-c2ccc(OC)cc2O)cc1	SRC2 inh 52.5
CSc1nnc(NC(=O)c2nc(S(=O)(=O)Cc3cccc(C)c3)ncc2Cl)s1	SRC2 inh 56.4
COc1ccc(NC(=O)c2ccccc2[N+](=O)[O-])cc1	none
COc1ccc(S(=O)(=O)N2CCC(C(=O)NCCC(=O)NCc3cccnc3)CC2)cc1	none
CCOC(=O)c1ccccc1NC(=O)c1cc(S(=O)(=O)N2CCOCC2)ccc1F	GalR3 antagonist 13
CCc1ccc(NC(=O)C2CCCN(S(=O)(=O)c3ccc4c(c3)CC(C)N4C(C)=O)C2)cc1 (stereo unspecified)	none
O=C(CNc1cccc(F)c1)Nc1cccc(S(=O)(=O)N2CCCCC2)c1	none
S=C(c1ccc(-c2ccccc2)cc1)N1CCOCC1	SRC2 inh 52
CN(Cc1cnc2nc(N)nc(N)c2n1)c1ccc(C(=O)NC(CCC(=O)O)C(=O)O)c2ccccc12 (stereo unspecified)	NCOA1 inh 72.7, SRC3 inh 64.1
COc1ccc(C2CC(=O)C(c3ccccc3C)=CN2Cc2ccccc2)cc1 (stereo unspecified)	none (no result: LRH-1 inv ag, NCOA1 inh, SRC3 inh)
O=C(/C=C/c1ccc(Cl)cc1)NC(=S)Nc1ccc(NC(=O)c2ccco2)cc1	NCOA1 inh 67.6
Cc1ccc2nc(SCC(=O)Nc3ccc(F)cc3)nc(=O)n2c1	none
c1csc(CNc2ccc3c(c2)OCCO3)c1	COUP-TFII inh 64
CCC[C@H]1[C@@H](OC(=O)Oc2ccc([N+](=O)[O-])cc2)CC[C@@]23CCCN2C(=O)CCC[C@@H]13	none (no result: LRH-1 inv ag, NCOA1 inh, SRC3 inh, SRC2 inh, GalR3 antagonist)
CC(C)c1cc(C(C)C)c(S(=O)(=O)N2CCC(c3cn4ccccc4n3)CC2)c(C(C)C)c1	none (no result: LRH-1 inv ag, NCOA1 inh, SRC3 inh, GalR3 antagonist)
Cc1ccc(Cc2c(-c3ccco3)nc3c(C)cc(Br)cn23)cc1	GalR3 antagonist 34
CCC1(O)C(=O)OCc2c1cc1n(c2=O)Cc2cc3c(N)cccc3nc2-1 (stereo unspecified)	LRH-1 inv ag 91.9, SRC3 inh 79.6
CC(=O)c1c(C)[nH]c(C(=O)OCC(=O)Nc2cccc(S(=O)(=O)N(C)C)c2)c1C	none
CN1C=C/C(=C\c2cc[n+](C)c3ccccc23)c2ccccc21	LRH-1 inv ag 80.6, COUP-TFII inh 46.0
COC(=O)[C@H](C)NC(=O)[C@@H]1CC=C[C@@H]2CCN(CCc3ccccc3)C(=O)[C@@H]21	none (no result: LRH-1 inv ag, NCOA1 inh, SRC3 inh, SRC2 inh, GalR3 antagonist)
CN1OC[C@@H]2CN[C@H](c3ccc(-c4cc5ccccc5o4)cc3)C[C@@H]21	LRH-1 inv ag 91, NCOA1 inh 87, SRC3 inh 87 (no result: COUP-TFII inh, SRC2 inh, GalR3 antagonist)
COCCCNC(=O)C[C@H]1C[C@@]2(C(=O)OC)C(=C[C@H](C(C)C)O[C@@H]2C2CC2)N(CCc2ccc(OC)c(OC)c2)C1=O	none (no result: LRH-1 inv ag, NCOA1 inh, SRC3 inh, GalR3 antagonist)
Cc1ccccc1NC(=O)Cc1nc(COC(=O)CSc2ccccc2)cs1	none
COc1ccc(N=C(NN)c2ccc3ccccc3n2)cc1	LRH-1 inv ag 77, COUP-TFII inh 75, SRC2 inh 63
CCCCCCCNC(=O)CC(NS(=O)(=O)c1ccc(NC(C)=O)cc1)C(C)C (stereo unspecified)	none
CN(Cc1ccc(F)cc1)C(=O)CN1C(=O)C2(OCCCO2)c2ccccc21	none (no result: LRH-1 inv ag, NCOA1 inh, SRC3 inh, GalR3 antagonist)
CCC[C@H]1[C@@H](NC(=O)C(c2ccccc2)c2ccccc2)CC[C@@]23CCCN2C(=O)CCC[C@@H]13	none (no result: LRH-1 inv ag, NCOA1 inh, SRC3 inh, SRC2 inh, GalR3 antagonist)
Cc1ccc(N/C(N)=N/c2nc(C)cc(N3CCCCC3)n2)c(C)c1	COUP-TFII inh 46.6
Cn1c2c(c(=O)n(C)c1=O)C(C(F)(F)F)(C(F)(F)F)N=C(c1ccc(Cl)cc1)N2	LRH-1 inv ag 97.5, NCOA1 inh 74.5, SRC3 inh 76.6 (no result: COUP-TFII inh, SRC2 inh, GalR3 antagonist)
N#CN1C2CCC1CC(O)(c1ccccc1)C2 (stereo unspecified)	none (no result: COUP-TFII inh, SRC2 inh, GalR3 antagonist)
Oc1ccccc1N=Nc1nc(-c2ccccc2)c(-c2ccccc2)[nH]1	LRH-1 inv ag 98.0, NCOA1 inh 73.8, SRC3 inh 86.9
COC(=O)c1sc(N2C(=O)C(O)=C(C(=O)c3ccc(C)o3)C2c2ccc([N+](=O)[O-])cc2)nc1C (stereo unspecified)	none
O=c1[nH]cnc2c1nnn2C1OC(CO)C(O)C1O (stereo unspecified)	LRH-1 inv ag 85
O=C1C=CC(=O)C(CNc2ccc(C(=O)OCc3ccccc3)cc2)=C1	SRC2 inh 67
CC(C)OC(=O)c1ccc(NCc2cc(O)ccc2O)cc1	SRC2 inh 60
O=C(Nc1ccc(Cl)c(S(=O)(=O)N2CCOCC2)c1)c1ccc(OCC2CCCO2)cc1 (stereo unspecified)	SRC3 inh 73 (no result: COUP-TFII inh, SRC2 inh, GalR3 antagonist)
CC(=O)c1ccc(NC(=O)CSc2nnc(-c3ccco3)c(-c3ccco3)n2)cc1	none
COc1ccc(S[C@]2(C(=O)N3CCCC3)CC(=O)N(C(=O)c3ccccc3)[C@@H]2c2ccc(OC)cc2)cc1	none (no result: LRH-1 inv ag, NCOA1 inh, SRC3 inh, GalR3 antagonist)
CCC1(OC(=O)CN(C)C)C(=O)OCc2c1cc1n(c2=O)Cc2cc3c(N)cccc3nc2-1 (stereo unspecified)	LRH-1 inv ag 84.6, SRC3 inh 69.4 (no result: COUP-TFII inh, SRC2 inh, GalR3 antagonist)
CCCCCCCCC[n+]1cccc2c3ccccc3ccc21	LRH-1 inv ag 96, SRC3 inh 71 (no result: COUP-TFII inh, SRC2 inh, GalR3 antagonist)
OC(c1ccccc1)c1ccncc1 (stereo unspecified)	none
